Source: PubChem BioAssay
Shown are actives, neighbours in structure and some others; about 11% of the full set was active somewhere.
NIH3T3 tox: cytotoxic compounds in NIH 3T3 cells. NIH 3T3 viability, CellTiter-Glo ATP luminescence, 48-72 h. Potency, µM (highest dose often 96.7 µM), inactives show at the top dose activity change, negative = cytotoxicity, usual class: inhibitors. 94,000 tested, 4.3% active; further: nearly all actives have a fitted effect of over 55% in size
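Viability of NIH 3T3 cells after 48 or 72 hr compound treatment at 37 °C was assessed by CellTiter-Glo, with luminescence imaged following a 10 min room-temperature step.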
hNpr1 antagonist: blocks ANP-stimulated signaling of human Npr1 receptor; P16066; HEK293 hNpr1 GloSensor cGMP, ANP-stimulated luminescence; Potency, µM (series often up to 46.3 µM), without a hit: top-dose activity change, negative = inhibition, usual class: inhibitors; 76,000 tested, 1.6% active; AID 1347048; calls by dose curve; further: nearly all actives have a fitted effect of over 60% in size
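Compound pre-incubated 30 min at room temperature on GloSensor-loaded HEK293 cells stably carrying hNpr1 and the pGS-40F cGMP biosensor. Stimulation uses hNppA at 0.1 nM final; luminescence is taken at baseline and 20 min post-agonist.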
HEK cytotox: HEK 293 cell cytotoxicity; HEK 293 viability, ATP luminescence (CellTiter-Glo), 48-72 h; Potency, µM (titrated, usually from 115 µM), inactives show top-dose activity change, negative = cytotoxicity, most hits filed as inhibitors; 94,000 tested, 6.6% active; AID 1345083; further: nearly all actives have a fitted effect of over 60% in size
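HEK 293 cells seeded at 250 cells/well were exposed to compound for 48 or 72 hr at 37 degree Celsius. Viability taken as ATP content by CellTiter-Glo luminescence.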
FLuc inh: inhibitors of firefly (Photinus pyralis) luciferase; P08659; purified P. pyralis luciferase, luminescence, biochemical; Potency, µM (series often up to 115 µM), usual class: inhibitors; 76,000 tested, 2.5% active; AID 1347043; further: nearly all actives have a fitted effect of over 65% in size
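Purified 10nM P. pyralis luciferase with 10uM D-luciferin and 10uM ATP in 50mM Tris acetate pH 7.5, 10mM Mg acetate, 0.01% Tween-20, 0.05% BSA. qHTS titration; luminescence read by CCD imager.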
* = called active by the depositor; i = inactive; ? = inconclusive; . = no result given; [ ] = another dose, or the depositor's remark. Unless noted, the call rests on the fitted dose curve; in most records, active means well fitted curve in the direction sought with a large enough effect; inconclusive means small, poorly fitted or top-dose-only effect, or another doubt; inactive means no such curve, though single readings can be large; an effect the other way counts as inactive or inconclusive. On the % scale 0 is the no-effect control and ±100 the full control effect; potency means the concentration at half of the fitted maximal effect.

SMILES	NIH3T3 tox	hNpr1 antagonist	HEK cytotox	FLuc inh
COc1cccc(CN2CCOC3(CCN(Cc4cccc(Cl)c4)CC3)C2=O)c1	?	-18.6%[70.6 µM]	79.4µM*	i
CN1C(=O)CCC2(CNC(=O)COc3ccccc3)CCC=C12 (stereo unspecified)	-19.9%	.	-8.0%	.
Cc1cc(NC(=O)N2CCCC(Cn3c(C)nc4cccnc43)C2)ccc1Br (stereo unspecified)	?	-22.1%	31.6µM*	i
CCC(=O)N(C1CCOCC1)C1CCN(Cc2cccc(Cl)c2)CC1	-14.4%	0.2%	-22.2%	i
COc1ccc(-n2c(=O)c3c(n2Cc2ccccc2)CN(C(=O)c2ccnn2C)CC3)cc1	35.5µM*	-1.6%	-4.8%	i
O=C(CN1C(=O)COc2ccc(C(=O)COc3ccc(Cl)cc3F)cc21)NC1CCCCC1	?	3.2%	28.2µM*	i
Cc1nn(-c2ccc(F)cc2)c(Oc2ccccc2F)c1CCC(=O)N1CCSCC1	?	-16.0%	?	i
COc1cccc(CN2CCC3(CC2)COc2ccccc2NC3=O)c1	-12.3%	-4.3%	-21.1%	i
O=C1OCC2(CCN(Cc3cccc(OC(F)(F)F)c3)C2)N1c1ccncc1 (stereo unspecified)	?	6.7%[70.6 µM]	100µM*	i
CCCCCC(=O)N[C@H]1C[C@@H](Cc2cc(COc3ccccc3)on2)C1(C)C	39.8µM*	?	?	i
CN(C)c1ccc(CN2CCNc3cc(Nc4cccnc4)ncc3C2)cc1	?	-8.9%[70.6 µM]	?	63.1µM*
O=C(NCc1cccc(Cl)c1)c1cc(-c2cc(Cl)cc(Cl)c2)c2nncn2n1	-29.2%	.	-14.7%	.
Cc1ccc(Nc2ccnc(N3CCC(C(=O)NCc4cccs4)CC3)n2)cc1	22.4µM*	.	17.8µM*	.
NCC1CCCN(Cc2ccc(-c3nc(-c4ccncc4)cc(=O)[nH]3)cc2)C1 (stereo unspecified)	3.9%	0.6%	i	i
COc1ccc(-n2nc3n(c2=O)CCN(Cc2ccsc2)C3)cc1	31.6µM*	.	?	.
COc1ccccc1C(=O)N1CCCn2nc(C)c(-c3ccnn3C(C)C)c21	?	-3.2%[70.6 µM]	-22.1%[172 µM]	i
C[C@@H](NC(=O)N1CCOC[C@H]1c1ncc(-c2ccc(Cl)cc2)[nH]1)c1ccccc1	100µM*	-20.0%[70.6 µM]	?	i
CN1CCC(Cn2ccc3c(N4CCOCC4)nc(-c4cccc(C(N)=O)c4)cc32)CC1	100µM*	1.1%[70.6 µM]	?	i
CC(C)CNC(=O)c1nc2sccn2c1-c1cccc(C#N)c1	-25.7%[138 µM]	.	-12.8%[172 µM]	.
O=c1c2nc(OCc3ccc(F)cc3)ccc2ncn1C1CC1	?	-4.0%[70.6 µM]	?	i
CN(Cc1ccccc1)Cc1cn([C@H]2CO[C@H]3[C@@H]2OC[C@@H]3NCc2ccco2)nn1	-6.1%[138 µM]	4.5%[70.6 µM]	-14.6%[172 µM]	i
COc1ccc(-c2nc(-c3c(C)noc3C)cc3cc(C(C)C)oc23)cn1	?	5.5%[70.6 µM]	?	i
CN1C[C@H](C(=O)Nc2ccncn2)C[C@H]1c1cccc(C(F)(F)F)c1	?	-8.0%[70.6 µM]	?	i
O=c1n(-c2ccncc2)nc2n1CCN(Cc1ccsc1)C2	?	-6.8%[70.6 µM]	?	?
CN(C)c1ccc(-c2cc3c(ccn3C)c(C(=O)NCc3cccnc3)n2)cc1	?	-3.4%[70.6 µM]	?	?
CC1=C[C@@H](CNC(=O)c2cnccn2)[C@H](C(C)C)C[C@H]1Cc1nnc(-c2ccccc2F)o1	?	-21.9%	35.5µM*	i
O=C(NCc1cccc(F)c1)c1ccc2nnc(C3CCOCC3)n2c1	-21.6%	.	i	.
COc1ccc(-c2ccc(C(=O)N3CCCC3)c(Cl)c2)nn1	31.6µM*	.	?	.
Cn1cc(-c2cnc(Nc3cnccn3)c3c2CCO3)cn1	?	-0.7%[70.6 µM]	1.5%[172 µM]	?
Cc1c(-c2ccc(F)cc2)[nH]c2ccc(CNC(=O)c3n[nH]c4c3CCCC4)cc12	31.6µM*	15.8µM*	?	15.8µM*
